Assay outcomes: PubChem BioAssay, National Center for Advancing Translational Sciences (NCATS)
A selection: hits, their analogues and other compounds. The true share with any hit is near 13%.
LASV entry inh = blocks Lassa virus binding to or entry into cells. Lassa virus pseudotype entry inhibition, cell reporter. Potency, µM (titrated, usually from 37.9 µM), inactives show top-dose activity change, negative = inhibition, most hits filed as inhibitors. actives 1.2% (n = 300,000); calls by dose curve; tested in HEK293 cells; further: potency means the concentration at half of the fitted maximal effect; on the % scale 0 is the no-effect control and ±100 the full control effect; nearly all actives have a fitted effect of over 50% in size
FMDV antiviral = antivirals against foot and mouth disease virus; FMDV antiviral cell-based qHTS; Potency, µM (series often up to 57.9 µM), inactives show top-dose activity change, negative = inhibition, actives largely listed as inhibitors; actives 1.2% (n = 410,000); calls by dose curve; tested in HEK293T cells; further: read-out not given here; potency means the concentration at half of the fitted maximal effect; on the % scale 0 is the no-effect control and ±100 the full control effect; nearly all actives have a fitted effect of over 45% in size
HCV inh = blocks hepatitis C virus; AID 651820; actives 3.4% (n = 340,000); Huh7.5.1 HCVcc-Cre infection, luciferase reporter, 44 h; Potency, µM (doses to about 41.8 µM), inactives show at the highest dose activity change, negative = inhibition, hits mostly inhibitors; active means well fitted inhibition curve with a large enough effect; inconclusive means small, poorly fitted or top-dose-only effect, or another doubt; inactive means no such curve, though single readings can be large or run the other way; further: potency means the concentration at half of the fitted maximal effect; on the % scale 0 is the no-effect control and ±100 the full control effect
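Cells seeded at 1,000/well and cultured 4 h, then compounds added followed by HCVcc-Cre virus (~0.5 moi). After 44 h further culture, luciferase substrate was added, plates held 15 min at room temperature, and luminescence read for 15 sec.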
MARV entry inh = Marburg virus entry inhibition. AID 540276. Potency, µM (titrated, usually from 37.8 µM), for inactives: at the top dose activity change, negative = inhibition, hits mostly inhibitors. actives 1.8% (n = 300,000). Marburg virus pseudotyped entry inhibition, cell reporter; calls by dose curve; tested in HEK293 cells; further: potency means the concentration at half of the fitted maximal effect; on the % scale 0 is the no-effect control and ±100 the full control effect
Cycloheximide cs = affects cycloheximide protein synthesis inhibition readout, counter-screen | AID 2314 | cell reporter, cycloheximide protein synthesis inhibition counterscreen | max response, % | actives 12% (n = 300,000); in the data active means max response mostly above about 13%, no sharp cut-off; inactive means mostly below about 14%; further: read at 38.3 µM for the half of the compounds with a filed dose; 0% is about no effect
Shiga toxin inh = inhibitors of Shiga toxin in Vero cells | actives 9.2% (n = 290,000) | AID 2315 | inhibition, % at 38.7 µM | Vero cells, Shiga toxin protein synthesis inhibition reporter; in the data active means inhibition mostly above about 28%, no sharp cut-off; inactive means mostly below about 43%; further: 0% is about no effect
* hit, by the source's call; ! = repeats disagree; [ ] = dose if it differs, or a comment.

Results for CCOC(=O)Cn1c(=O)oc2cc(S(=O)(=O)NC(C)c3ccccc3)ccc21 (centres undefined) ?
LASV entry inh: 22%[46.1 µM]; FMDV antiviral: 14%; HCV inh: 0%; MARV entry inh: 3%[46.1 µM]; Cycloheximide cs: -3; Shiga toxin inh: -8

Results for CCOC(=O)c1ccc(S(=O)(=O)Nc2ccccc2-c2nnn(CC)n2)cc1 ?
LASV entry inh: 4%; FMDV antiviral: inconclusive; HCV inh: -14%; MARV entry inh: inconclusive; Cycloheximide cs: -1; Shiga toxin inh: 75

How did COc1ccc(Nc2ccc(Cl)cc2)c(C(=O)O)c1 do in these assays?
LASV entry inh: inconclusive; FMDV antiviral: 5%; HCV inh: 20%; MARV entry inh: inconclusive; Cycloheximide cs: -2; Shiga toxin inh: -3

How did Nc1nonc1C(=O)NCCNCc1c(OCc2ccccc2F)ccc2ccccc12 do in these assays?
LASV entry inh: inconclusive; FMDV antiviral: inconclusive; HCV inh: 14µM*; MARV entry inh: inconclusive; Cycloheximide cs: -5; Shiga toxin inh: -19

Results for NC(=O)C1CCN(CC(=O)Nc2ccc3c(c2)OCO3)CC1 ?
FMDV antiviral: -24%

What do the screens show for `S=C(NCCc1ccccn1)Nc1ccc(Cl)c(Cl)c1`?
LASV entry inh: 13%; FMDV antiviral: 64%; HCV inh: 4%; MARV entry inh: -35%; Cycloheximide cs: 2; Shiga toxin inh: 41*

What do the screens show for `CCc1nnc(NC(=O)c2cc(S(=O)(=O)N(CC)CC)ccc2Cl)s1`?
LASV entry inh: 2%; FMDV antiviral: -9%; HCV inh: inconclusive; MARV entry inh: -4%; Cycloheximide cs: -3; Shiga toxin inh: 11

What do the screens show for `Cc1[nH]c(=O)[nH]c(=O)c1/C=N/NC(=O)[C@@H](N)CC(C)C`?
FMDV antiviral: 3%; HCV inh: inconclusive; Cycloheximide cs: 16*; Shiga toxin inh: 30

What do the screens show for `COc1ccc(CN2CCc3c(c(=O)n4ncc(C(=O)N5CCN(c6ccc(F)cc6)CC5)c4n3C)C2)cc1`?
LASV entry inh: -18%[46.1 µM]; FMDV antiviral: inconclusive

How did Oc1ccccc1-c1nc(/C=C/c2ccccc2)nn1-c1ccccc1 do in these assays?
LASV entry inh: -7%[46.1 µM]; FMDV antiviral: -4%; HCV inh: -21%; MARV entry inh: inconclusive; Cycloheximide cs: 23*; Shiga toxin inh: 33

What do the screens show for `CCOc1ccc2nc3ccc4[nH]onc4c3c2c1`?
LASV entry inh: -12%; HCV inh: 2.5µM*; MARV entry inh: -7%

What do the screens show for `CN(CCO)c1c2c(nc3cc(-c4cccc(F)c4)nn13)CCCC2`?
LASV entry inh: 0%; FMDV antiviral: 24%; HCV inh: -21%; MARV entry inh: -23%; Cycloheximide cs: 42*; Shiga toxin inh: 46

Results for COc1cc(S(=O)(=O)NCCN2CCOCC2)c(OC)cc1Cl ?
LASV entry inh: -8%; FMDV antiviral: 101%; HCV inh: 3%; MARV entry inh: 16%; Cycloheximide cs: -2; Shiga toxin inh: -15

Results for CCC(Oc1ccccc1)C(=O)Nc1cc(C)on1 (centres undefined) ?
FMDV antiviral: 30%; HCV inh: -3%; Cycloheximide cs: 15*; Shiga toxin inh: 38*

What do the screens show for `O=C(O)COCC(=O)Nc1ccccc1-c1ccccc1`?
LASV entry inh: 0%; FMDV antiviral: 14%; HCV inh: 14%; MARV entry inh: 18%[46.1 µM]; Cycloheximide cs: -3; Shiga toxin inh: 15

How did O=C(O)c1ccc2c(c1)[C@@H]1C=CC[C@@H]1[C@H](c1ccccn1)N2 do in these assays?
LASV entry inh: 8%; FMDV antiviral: -15%; HCV inh: 17%; MARV entry inh: -4%

How did CCN(CC)S(=O)(=O)c1cccc(C(=O)Nc2ccc3c(c2)OCO3)c1 do in these assays?
LASV entry inh: -24%[46.1 µM]; FMDV antiviral: -8%; HCV inh: inconclusive; MARV entry inh: inconclusive; Cycloheximide cs: 35*; Shiga toxin inh: 91*

Results for CCCC(O)(c1ccc(OC)cc1)C(CN1CCOCC1)c1ccc(Cl)cc1 (centres undefined) ?
FMDV antiviral: -27%; HCV inh: -10%; Cycloheximide cs: -4; Shiga toxin inh: 1

How did O=c1cc(/C=C/c2cccs2)[nH]c2ccccc12 do in these assays?
LASV entry inh: 6.5µM*; FMDV antiviral: inconclusive; HCV inh: inconclusive; MARV entry inh: 4.1µM*; Cycloheximide cs: 18; Shiga toxin inh: 52
